Key:
Test in all cases: log2 ratio of Biotin-Ahx-Ub-VS probe labelling (fragment/DMSO); higher = less target engagement (more negative = stronger competition), active = hit call of the paper (q ≤ 0.05, log2 ratio ≤ -1)
Details in all cases: compound concentration: 200 uM; treatment time: 3 h
OTUD6B = target: T1, OTUD6B (UniProt Q8N6M0)
T1 sequence (whole entry): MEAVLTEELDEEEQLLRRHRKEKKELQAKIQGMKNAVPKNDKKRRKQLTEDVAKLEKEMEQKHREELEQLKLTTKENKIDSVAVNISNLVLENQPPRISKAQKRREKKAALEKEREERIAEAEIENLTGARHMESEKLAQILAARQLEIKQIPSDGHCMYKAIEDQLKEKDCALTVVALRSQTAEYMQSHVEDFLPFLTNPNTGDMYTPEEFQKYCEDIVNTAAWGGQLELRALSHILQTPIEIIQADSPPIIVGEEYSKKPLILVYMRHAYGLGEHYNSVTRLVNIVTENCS
How it was run: (§1)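 In triplicate, 495 µg of HEK293T lysate per sample was incubated with fragment at 200 µM or vehicle for 3 h. Biotin-Ahx-Ub-VS was then added to 0.5 µM final for 1 h, and labelled DUBs were captured with NeutrAvidin, digested with LysC and trypsin, and measured by diaPASEF LC-MS/MS. Data are average log2 fragment/vehicle ratios by unpaired t-test from global-median-normalised Spectronaut label-free quantities, restricted to proteins with ≥2 unique peptides.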

OTUD7B = target: T2, OTUD7B (UniProt Q6GQQ9)
T2 sequence (whole entry): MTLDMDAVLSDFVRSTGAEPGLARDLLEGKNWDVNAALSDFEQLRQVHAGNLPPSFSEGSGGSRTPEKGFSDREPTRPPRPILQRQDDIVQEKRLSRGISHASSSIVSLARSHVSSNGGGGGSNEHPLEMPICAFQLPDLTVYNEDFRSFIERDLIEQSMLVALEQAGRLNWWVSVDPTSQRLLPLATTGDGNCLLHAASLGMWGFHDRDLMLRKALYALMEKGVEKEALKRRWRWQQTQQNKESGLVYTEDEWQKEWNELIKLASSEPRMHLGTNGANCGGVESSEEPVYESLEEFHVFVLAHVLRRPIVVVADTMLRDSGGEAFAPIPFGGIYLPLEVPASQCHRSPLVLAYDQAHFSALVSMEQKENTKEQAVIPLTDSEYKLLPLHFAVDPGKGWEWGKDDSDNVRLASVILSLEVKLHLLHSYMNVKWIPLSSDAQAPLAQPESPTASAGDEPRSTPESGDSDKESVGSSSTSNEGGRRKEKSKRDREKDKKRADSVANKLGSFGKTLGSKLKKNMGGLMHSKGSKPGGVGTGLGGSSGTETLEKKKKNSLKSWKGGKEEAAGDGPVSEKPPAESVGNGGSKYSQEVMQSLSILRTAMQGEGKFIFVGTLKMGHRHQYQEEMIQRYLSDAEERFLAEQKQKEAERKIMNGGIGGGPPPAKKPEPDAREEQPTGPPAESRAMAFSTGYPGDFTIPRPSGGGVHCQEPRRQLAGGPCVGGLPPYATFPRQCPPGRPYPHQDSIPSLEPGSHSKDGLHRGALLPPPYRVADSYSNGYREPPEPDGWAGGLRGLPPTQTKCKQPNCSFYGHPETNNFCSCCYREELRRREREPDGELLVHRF
How it was run: as §1

PRPF8 = PRPF8 (UniProt Q6P2Q9)
How it was run: as §1

PSMD7 = target: T3, PSMD7 (UniProt P51665)
T3 sequence (whole entry): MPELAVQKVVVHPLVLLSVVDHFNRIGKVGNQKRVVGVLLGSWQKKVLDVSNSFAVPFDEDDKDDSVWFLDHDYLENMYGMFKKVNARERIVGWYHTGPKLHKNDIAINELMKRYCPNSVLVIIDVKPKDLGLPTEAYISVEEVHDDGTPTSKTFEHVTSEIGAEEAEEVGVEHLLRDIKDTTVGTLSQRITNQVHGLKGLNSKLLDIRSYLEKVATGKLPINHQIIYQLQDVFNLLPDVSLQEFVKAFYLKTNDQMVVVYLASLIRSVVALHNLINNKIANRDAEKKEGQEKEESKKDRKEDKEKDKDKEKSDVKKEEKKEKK
How it was run: as §1

UCHL1 = UCHL1 (UniProt P09936)
How it was run: as §1

UCHL3 = target: T4, UCHL3 (UniProt P15374)
T4 sequence (whole entry): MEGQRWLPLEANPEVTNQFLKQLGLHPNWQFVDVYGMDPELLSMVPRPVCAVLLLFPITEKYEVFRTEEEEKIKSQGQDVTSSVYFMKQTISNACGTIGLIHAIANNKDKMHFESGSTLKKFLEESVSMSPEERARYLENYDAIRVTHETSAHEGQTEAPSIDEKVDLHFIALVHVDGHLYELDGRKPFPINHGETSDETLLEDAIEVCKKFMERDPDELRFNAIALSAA
How it was run: as §1

UCHL5 = target: T5, UCHL5 (UniProt Q9Y5K5)
T5 sequence (whole entry): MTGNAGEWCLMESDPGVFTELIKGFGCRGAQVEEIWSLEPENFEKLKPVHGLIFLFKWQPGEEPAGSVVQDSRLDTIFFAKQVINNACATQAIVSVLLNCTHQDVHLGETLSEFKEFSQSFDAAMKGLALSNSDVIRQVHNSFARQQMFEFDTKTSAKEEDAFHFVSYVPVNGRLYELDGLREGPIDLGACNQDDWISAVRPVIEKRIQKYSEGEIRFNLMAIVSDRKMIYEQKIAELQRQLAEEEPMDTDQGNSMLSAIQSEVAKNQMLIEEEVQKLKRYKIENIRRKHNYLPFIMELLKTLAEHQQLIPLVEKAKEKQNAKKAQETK
How it was run: as §1

USP10 = USP10 (UniProt Q14694)
How it was run: as §1

USP15 = target: T6, USP15 (UniProt Q9Y4E8)
T6 sequence (whole entry): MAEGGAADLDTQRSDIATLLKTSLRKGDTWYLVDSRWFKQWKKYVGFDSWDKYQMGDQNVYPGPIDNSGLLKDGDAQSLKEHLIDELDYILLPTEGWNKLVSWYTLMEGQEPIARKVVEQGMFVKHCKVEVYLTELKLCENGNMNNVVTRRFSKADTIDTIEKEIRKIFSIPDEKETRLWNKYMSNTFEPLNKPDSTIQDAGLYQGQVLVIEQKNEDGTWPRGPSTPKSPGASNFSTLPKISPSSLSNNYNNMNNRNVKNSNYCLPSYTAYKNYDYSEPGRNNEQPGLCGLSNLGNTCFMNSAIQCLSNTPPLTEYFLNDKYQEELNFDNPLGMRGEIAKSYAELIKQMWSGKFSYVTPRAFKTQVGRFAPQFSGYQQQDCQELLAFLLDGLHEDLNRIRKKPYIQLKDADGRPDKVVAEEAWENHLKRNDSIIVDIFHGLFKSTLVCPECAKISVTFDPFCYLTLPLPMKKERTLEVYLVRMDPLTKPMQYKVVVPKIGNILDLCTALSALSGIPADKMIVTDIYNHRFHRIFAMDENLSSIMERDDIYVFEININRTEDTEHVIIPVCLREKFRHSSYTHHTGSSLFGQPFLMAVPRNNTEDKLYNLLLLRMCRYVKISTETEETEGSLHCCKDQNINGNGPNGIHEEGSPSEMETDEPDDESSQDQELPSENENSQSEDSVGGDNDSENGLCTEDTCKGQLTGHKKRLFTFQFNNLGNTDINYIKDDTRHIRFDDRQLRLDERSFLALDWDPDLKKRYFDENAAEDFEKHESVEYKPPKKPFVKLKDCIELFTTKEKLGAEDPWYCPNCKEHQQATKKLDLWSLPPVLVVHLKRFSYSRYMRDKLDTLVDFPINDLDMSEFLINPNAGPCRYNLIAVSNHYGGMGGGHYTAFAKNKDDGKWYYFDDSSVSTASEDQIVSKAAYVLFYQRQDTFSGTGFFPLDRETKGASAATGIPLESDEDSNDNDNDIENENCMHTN
How it was run: as §1

USP16 = USP16 (UniProt Q9Y5T5)
How it was run: as §1

Measured: log2 ratio of Biotin-Ahx-Ub-VS probe labelling

Chain of UCHL1 (P09936 whole entry, looked up): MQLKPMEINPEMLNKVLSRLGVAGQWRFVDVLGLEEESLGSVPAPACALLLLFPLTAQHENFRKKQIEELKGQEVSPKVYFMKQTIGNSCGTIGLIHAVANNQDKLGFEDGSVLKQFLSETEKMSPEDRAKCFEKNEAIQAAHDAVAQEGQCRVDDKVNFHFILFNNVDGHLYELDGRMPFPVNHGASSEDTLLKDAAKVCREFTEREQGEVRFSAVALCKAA
Chain of USP16 (Q9Y5T5 whole entry, looked up): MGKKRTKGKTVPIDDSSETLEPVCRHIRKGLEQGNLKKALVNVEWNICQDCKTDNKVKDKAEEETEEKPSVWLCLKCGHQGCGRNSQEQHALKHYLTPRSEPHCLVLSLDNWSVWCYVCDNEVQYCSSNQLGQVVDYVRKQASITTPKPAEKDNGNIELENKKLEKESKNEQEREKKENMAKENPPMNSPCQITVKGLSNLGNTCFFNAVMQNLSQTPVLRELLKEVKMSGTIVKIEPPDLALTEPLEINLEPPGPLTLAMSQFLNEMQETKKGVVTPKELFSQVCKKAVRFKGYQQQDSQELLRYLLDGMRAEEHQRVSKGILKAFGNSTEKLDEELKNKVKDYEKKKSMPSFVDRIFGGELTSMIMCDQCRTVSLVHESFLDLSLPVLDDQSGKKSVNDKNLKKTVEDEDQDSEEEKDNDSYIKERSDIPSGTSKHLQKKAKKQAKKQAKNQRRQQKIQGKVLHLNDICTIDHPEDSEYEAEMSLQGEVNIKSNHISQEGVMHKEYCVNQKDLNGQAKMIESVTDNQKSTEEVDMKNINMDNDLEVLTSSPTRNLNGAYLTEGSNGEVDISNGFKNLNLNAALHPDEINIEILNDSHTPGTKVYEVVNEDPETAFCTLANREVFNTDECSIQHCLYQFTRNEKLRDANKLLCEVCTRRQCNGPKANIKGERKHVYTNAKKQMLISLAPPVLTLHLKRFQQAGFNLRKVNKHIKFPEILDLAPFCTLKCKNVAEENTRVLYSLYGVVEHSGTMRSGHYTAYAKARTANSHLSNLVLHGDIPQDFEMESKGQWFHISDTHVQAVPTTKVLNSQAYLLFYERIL
Chain of USP10 (Q14694 whole entry): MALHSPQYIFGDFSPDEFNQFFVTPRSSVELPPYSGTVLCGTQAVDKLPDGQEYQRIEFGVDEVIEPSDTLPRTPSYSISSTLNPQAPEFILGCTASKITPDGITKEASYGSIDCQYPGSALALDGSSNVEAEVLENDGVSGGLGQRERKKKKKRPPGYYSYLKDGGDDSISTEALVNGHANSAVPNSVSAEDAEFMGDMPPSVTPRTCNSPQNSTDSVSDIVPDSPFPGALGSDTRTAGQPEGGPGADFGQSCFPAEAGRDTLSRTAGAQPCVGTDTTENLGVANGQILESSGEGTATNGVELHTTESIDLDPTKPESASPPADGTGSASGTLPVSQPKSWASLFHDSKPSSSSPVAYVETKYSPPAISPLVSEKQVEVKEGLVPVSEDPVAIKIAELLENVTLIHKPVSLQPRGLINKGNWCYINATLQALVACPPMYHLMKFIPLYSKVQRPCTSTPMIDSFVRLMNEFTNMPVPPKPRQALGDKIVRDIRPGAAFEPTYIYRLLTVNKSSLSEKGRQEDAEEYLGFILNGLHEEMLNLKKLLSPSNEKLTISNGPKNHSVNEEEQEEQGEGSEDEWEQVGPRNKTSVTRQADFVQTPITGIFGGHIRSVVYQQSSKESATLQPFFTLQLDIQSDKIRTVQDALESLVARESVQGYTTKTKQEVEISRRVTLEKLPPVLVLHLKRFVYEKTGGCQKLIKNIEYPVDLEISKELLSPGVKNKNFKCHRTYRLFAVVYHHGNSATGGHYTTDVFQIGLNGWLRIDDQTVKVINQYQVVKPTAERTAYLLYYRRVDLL

O=C(CCl)Nc1ccc(Cl)c(F)c1
active: OTUD7B -1.15 | UCHL1 -1.36
inactive: OTUD6B -0.448 | PRPF8 0.0807 | PSMD7 -0.221 | UCHL3 -0.216 | UCHL5 -0.398 | USP10 -0.142 | USP15 -0.331 | USP16 0.323

From the supplement of paper PMC11732987, “Enantioselective OTUD7B fragment discovery through chemoproteomics screening and high-throughput optimisation” (Communications Chemistry, 2025)
